Source: PubChem (NMMLSC)
Anthrax LF inh2 = anthrax lethal factor protease inhibition. P15917. multiplex microsphere protease cleavage assay, LF. inhibition, % at 10 µM. actives 0.12% (n = 360,000). AID 588501; further: plate controls were buffer without enzyme for full effect and enzyme alone for no effect
Target sequence (P15917 whole entry, looked up): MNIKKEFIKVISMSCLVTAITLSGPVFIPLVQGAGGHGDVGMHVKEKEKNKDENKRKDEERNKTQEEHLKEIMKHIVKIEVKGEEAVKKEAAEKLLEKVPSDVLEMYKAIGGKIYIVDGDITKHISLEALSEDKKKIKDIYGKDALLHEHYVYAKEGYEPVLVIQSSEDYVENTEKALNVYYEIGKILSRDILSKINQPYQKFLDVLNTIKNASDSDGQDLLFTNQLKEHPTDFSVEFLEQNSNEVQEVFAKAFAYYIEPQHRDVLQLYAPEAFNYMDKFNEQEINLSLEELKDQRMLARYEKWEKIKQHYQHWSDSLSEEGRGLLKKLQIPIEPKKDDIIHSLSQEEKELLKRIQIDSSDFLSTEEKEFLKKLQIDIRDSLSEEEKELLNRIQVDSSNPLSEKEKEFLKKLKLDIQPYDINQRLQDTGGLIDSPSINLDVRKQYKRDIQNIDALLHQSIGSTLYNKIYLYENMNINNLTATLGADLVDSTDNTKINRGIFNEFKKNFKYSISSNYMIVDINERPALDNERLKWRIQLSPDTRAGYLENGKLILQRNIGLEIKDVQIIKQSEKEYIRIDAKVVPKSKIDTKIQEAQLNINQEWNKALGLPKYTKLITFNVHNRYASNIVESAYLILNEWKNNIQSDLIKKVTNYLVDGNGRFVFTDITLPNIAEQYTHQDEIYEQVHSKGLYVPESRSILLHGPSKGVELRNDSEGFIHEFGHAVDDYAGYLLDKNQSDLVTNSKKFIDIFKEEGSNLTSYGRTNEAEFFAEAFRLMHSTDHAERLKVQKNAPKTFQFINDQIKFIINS
BoNT A protease = blocks Botulinum neurotoxin A light chain protease; inhibition, % at 10 µM; actives 0.17% (n = 360,000); multiplex microsphere protease substrate cleavage, flow cytometry; further: plate controls were buffer without enzyme for full effect and enzyme alone for no effect
Autofluor counter = counter-screen for toxin protease inhibitors: compound fluorescence; compound autofluorescence counterscreen, microsphere flow cytometry; stronger effect = higher value; actives 3.1% (n = 360,000); fluorescence intensity (concentration not given with the values); AID 624483; in the data active means fluorescence intensity above about 16000; inconclusive means no clear call, values can overlap the other calls
BoNT F protease = inhibitors of Botulinum neurotoxin F light chain protease. Multiplex microsphere protease cleavage assay, flow cytometry. inhibition, % at 10 µM. actives 0.22% (n = 360,000). AID 588497; in the data active means inhibition above about 35%, passing the limit was not always enough; inconclusive means no clear call, values can overlap the other calls; further: plate controls were buffer without enzyme for full effect and enzyme alone for no effect
* = called active by the depositor; ? = inconclusive. A selection: hits, their analogues and other compounds. The true share with any hit is near 3.5%. Unless noted, no stated cut-off is given here; in the data, active means inhibition above about 30%; inconclusive means no clear call, values can overlap the other calls; inactive means below that.

SMILES | Anthrax LF inh2 | BoNT A protease | Autofluor counter | BoNT F protease
COc1ccccc1-n1c(C)nnc1SCC(=O)Nc1cc(C)cc(C)c1 | -2.5 | 0.3 | 23628* | -0.4
O=C1CC(c2ccccc2)CC(O)=C1C=NC1CCCCC1 (stereo not given) | -0.1 | -2.7 | 23531* | -1.9
N#Cc1ccccc1NC(=O)CSc1cn[nH]n1 | 4.1 | 2.5 | 3534 | 1.6
Cc1cc(=O)oc2cc(OCC(=O)NCc3ccncc3)ccc12 | -2.4 | -0.3 | 10891 | -5.5
Cc1ccc(C(=O)NCc2ccc(N3CCN(C(=O)OC(C)(C)C)CC3)cc2)cc1 | -2.7 | ? | 23049* | -3.8
C/C(N)=C(/C#N)C(=O)CSc1nc2ccc(C)cc2[nH]1 | -1.6 | -0.2 | 16421* | 1.3
COc1ccc(/C=C(/NC(=O)c2ccccc2)C(=O)NCCCn2ccnc2)cc1OC | 1.1 | 2.8 | 4759 | 4.6
CCOC(=O)N1CCN(C(=O)Nc2cccc(Cl)c2)CC1 | -1.9 | 3.8 | 19827* | 4.0
O=C(NCc1ccco1)c1cc(-c2ccc(Cl)cc2)on1 | -1.3 | 0.8 | 22771* | 1.2
CCn1c(SCC(=O)NC2CCCCC2)nnc1-c1cc2cccc(OC)c2o1 | -3.0 | 0.6 | 4559 | 28.5
CCOC(=O)/C=C/C(=O)Nc1cccc([N+](=O)[O-])c1 | -1.6 | 1.6 | 2122 | 6.7
C[C@@H]1CN([C@@H](C)CO)C(=O)CCCn2nncc2CO[C@H]1CN(C)Cc1ccccc1 | 0.9 | 0.3 | 3880 | -2.2
O=C(Nc1ccc(NS(=O)(=O)c2ccccc2)cc1)c1ccccc1 | -12.2 | -3.2 | 4015 | -20.2
CS(=O)(=O)c1ccc(N2CCOCC2)c(S(C)(=O)=O)c1 | 0.9 | -0.3 | 20225* | -0.5
COc1ccc(OC)c(NC=C2C(=O)OC3(CCCCC3)OC2=O)c1 | 2.4 | 9.5 | 18401* | 13.6
COc1ccc(C(=O)COC(=O)CSCc2c(C)noc2C)cc1OC | 1.8 | 2.1 | 22438* | 1.3
O=C(O)CCCC(=O)Nc1ccc(Br)cc1 | -1.0 | 0.2 | 23089* | 0.1
Cc1ccccc1NC(=O)C1CCC(C)(C(=O)O)C1(C)C (stereo not given) | -3.5 | 0.1 | 2348 | -2.6
CC1CCCN(CC(=O)Nc2ccc(S(=O)(=O)N3C(C)CCCC3C)cc2)C1 (stereo not given) | 1.4 | -0.4 | 3690 | 2.1
Cc1ccc2c(c1)N(Cc1ccncc1)C(=O)C(C)O2 (stereo not given) | -2.9 | 1.5 | 22957* | 1.6
CN(C(=O)CN1CCN(c2ccccc2F)CC1)C1CCCc2ccccc21 (stereo not given) | -1.4 | -1.4 | 5974 | -4.9
CCOC(=O)c1ccccc1NC(=O)CSc1nnc(COc2ccccc2C)n1C | -1.2 | ? | 17960* | 7.0
CN(C)S(=O)(=O)c1ccc(NC(=O)CSc2nnc(-c3ccco3)o2)cc1 | -3.7 | -2.2 | 4552 | ?
COc1ccccc1N1CCN(C(=O)c2cc(-c3ccc(Cl)cc3)on2)CC1 | -2.7 | -2.9 | 24151* | -4.6
O=C(NC1CCCCC1)OC1CC2CC1[C@H]1CCCCN1C2=O (stereo not given in full) | -14.7 | -1.0 | 6392 | -6.0
SMILES | Anthrax LF inh2 | BoNT A protease | Autofluor counter | BoNT F protease
CCSc1ccccc1C(=O)N1CCCC1 | -1.1 | -2.0 | 23440* | -6.0
CCCN(C(=O)CSc1nnc(-c2ccc3c(c2)OCO3)o1)C1CCS(=O)(=O)C1 (stereo not given) | -7.8 | -0.9 | 4124 | -10.7
c1ccc(Nc2nc(N3CCCC3)nc(N3CCCC3)n2)cc1 | -5.2 | 0.6 | 20430* | -1.0
CCc1ccc(C(=O)COc2ccc(NC(C)=O)cc2)cc1 | -1.0 | 0.0 | 24015* | -2.0
CCOc1ccccc1OCC(=O)Nc1ccc(S(=O)(=O)Nc2nc(C)cc(C)n2)cc1 | -1.8 | -1.5 | 20817* | -2.6
Cc1cc(SCC(=O)Nc2ccccc2)nc(C)n1 | -0.9 | -0.2 | 2729 | -6.5
Cc1cccc2c(=O)cc(C)n(CC(N)=O)c12 | -20.9 | ? | 4474 | ?
COc1ccc(OCC(O)Cn2c(=N)n(CCN3CCCCC3)c3ccccc32)cc1 (stereo not given) | -3.3 | 0.0 | 5171 | -1.9
COc1ccc(N2CCN(c3oc(-c4ccccc4OC)nc3C#N)CC2)cc1 | -4.4 | -3.4 | 21565* | -5.3
CCN1CCN(C(=O)Nc2cc(Cl)ccc2OC)CC1 | -2.0 | -0.3 | 2656 | -1.3
CCOC(=O)N1CCN(C(=O)COc2ccc(Br)cc2Cl)CC1 | -1.0 | ? | 20543* | -2.5
COc1cc(NC(=O)c2ccco2)c(C(=O)O)cc1OC | -2.8 | -2.2 | 23681* | -2.1
Cc1cccc(NC(=O)CSCC(=O)OCc2ccccn2)c1 | -2.7 | 2.9 | 4594 | -5.3
CCOC(=O)c1sc(NS(=O)(=O)c2ccccc2Cl)nc1C | -0.6 | -6.0 | 26130* | -8.5
CCOC(=O)C1CCCCN1Cc1ccccc1C(F)(F)F (stereo not given) | -3.6 | 5.1 | 17635* | 4.2
COc1ccc(OC)c(NC=C2C(=O)OC(C)(C)OC2=O)c1 | 0.0 | 0.1 | 2896 | 1.5
CC1CCc2c(sc3ncn(N)c(=N)c23)C1 (stereo not given) | -5.8 | -0.5 | 4683 | 4.4
O=C(Nc1ccc2c(c1)C(=O)NC2=O)c1cccc(C(F)(F)F)c1 | 0.3 | -1.2 | 5897 | -2.3
COc1ccc(N(CC(=O)N/N=C/c2ccc(-c3ccc([N+](=O)[O-])cc3)o2)S(=O)(=O)c2ccc(C)cc2)cc1 | 21.7 | 20.0 | 8056 | 17.1
NS(=O)(=O)c1ccc(NC(=O)CSc2ccc3ccccc3n2)cc1 | -0.9 | -1.1 | 16858* | -2.0
COc1ccc(/C=C(/C(=O)Nc2ccccc2C(=O)N2CCCC2)c2ccccc2)cc1 | 0.2 | 0.1 | 22608* | 1.3
COc1ccc(-n2c(O)c(C=Nc3ccccc3)c3ccccc3c2=O)cc1 | -8.0 | -1.0 | 3597 | -5.0
CC(=O)Nc1ccc(NC(=O)COC(=O)c2c(C)nn(-c3ccccc3)c2C)cc1 | -2.0 | 0.3 | 2061 | -0.5
COC(=O)c1cccc(NC(=O)CSc2nnc(C)o2)c1 | -2.9 | -3.6 | 6249 | 3.5
Cc1csc(NC(=O)C2CCC(C)(C(=O)O)C2(C)C)n1 (stereo not given) | -0.6 | -2.8 | 20359* | -4.0
SMILES | Anthrax LF inh2 | BoNT A protease | Autofluor counter | BoNT F protease
COc1ccccc1CCNC(=O)C(=O)NCC1OCCN1S(=O)(=O)c1ccc(C)cc1 (stereo not given) | 9.0 | 0.0 | 5699 | 3.0
O=C(Cc1ccccc1[N+](=O)[O-])Nc1ccc2c(c1)OCCO2 | 1.3 | 0.0 | 2455 | -5.0
COc1ccc(Cl)cc1NC(=O)Nc1ccc(Br)cn1 | -3.0 | ? | 17461* | -6.2
COc1ccc(C(=O)Nc2cc(C(C)=O)c(C)oc2=O)cc1 | -14.4 | 0.2 | 4373 | 0.3
COC(=O)c1cc(NC(=O)CC2NC3CCCCC3NC2=O)cc(C(=O)OC)c1 (stereo not given) | -8.8 | 1.2 | 22818* | -1.7
CCSc1nnc([C@H](Cc2ccccc2)NC(=O)OC(C)(C)C)o1 | -1.1 | 0.2 | 23861* | -2.5
CCCc1cc(C(=O)Cc2ccc(C(=O)OCC)o2)c(O)cc1O | -0.9 | 1.2 | 4467 | 3.3
O=C1CC(c2ccccc2)CC(O)=C1C=NC1CCCCCC1 (stereo not given) | -2.2 | 0.6 | 10019 | 2.6
COc1ccc(OC)c(NC(=O)CSc2nnc(CNC(=O)c3cccs3)o2)c1 | -2.5 | -0.5 | 5123 | -0.3
COc1cc(NC(=O)Nc2cccc(C(C)=O)c2)cc(OC)c1OC | -10.3 | 1.4 | 21687* | -0.9
